Assay outcomes deposited in PubChem by National Center for Advancing Translational Sciences (NCATS).
A selection: hits, their analogues and other compounds. The true share with any hit is near 2.9%.
ClpP mod – qHTS Assay for Activators of ClpP; actives 1.9% (n = 340,000); purified B. subtilis ClpP, FRET peptide cleavage, 20 min; Potency, µM (titrated, usually from 57.5 µM); active = well fitted falling curve with a large enough effect; inconclusive = small, poorly fitted or top-dose-only effect; inactive = no such curve, though single readings can be large or run the other way; note: the source files actives as falling curves though it sought activators and does not explain the sign; nearly all actives have a fitted effect of over 65% in size
Target sequence (P80244 whole entry, looked up): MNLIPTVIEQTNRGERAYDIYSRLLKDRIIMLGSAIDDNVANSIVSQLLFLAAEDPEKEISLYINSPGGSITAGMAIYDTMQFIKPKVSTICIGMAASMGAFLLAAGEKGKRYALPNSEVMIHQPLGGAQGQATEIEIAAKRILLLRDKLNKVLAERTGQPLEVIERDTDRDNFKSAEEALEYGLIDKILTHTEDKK
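Purified B. subtilis ClpP, 10 microg/mL final in Tris/HCl pH8 with KCl, BSA, glycerol and Tween-20, cleaved an Abz/nitrotyrosine-quenched decapeptide. Fluorescence (ex 320, em 430) was read at 0 and 20 min at room temperature. Delta was normalized to 5.8 microM ADEP and DMSO/no-enzyme controls.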
GLP-1R agonist – agonists of human GLP-1 receptor; P43220; HEK293 GLP-1R CRE-luciferase, luminescence, 4-6 h; cells express a hypersensitive GLP-1R form; Potency, µM (top dose mostly 45.6 µM), hits mostly activators; actives 0.007% (n = 380,000)
Target sequence (P43220 whole entry, looked up): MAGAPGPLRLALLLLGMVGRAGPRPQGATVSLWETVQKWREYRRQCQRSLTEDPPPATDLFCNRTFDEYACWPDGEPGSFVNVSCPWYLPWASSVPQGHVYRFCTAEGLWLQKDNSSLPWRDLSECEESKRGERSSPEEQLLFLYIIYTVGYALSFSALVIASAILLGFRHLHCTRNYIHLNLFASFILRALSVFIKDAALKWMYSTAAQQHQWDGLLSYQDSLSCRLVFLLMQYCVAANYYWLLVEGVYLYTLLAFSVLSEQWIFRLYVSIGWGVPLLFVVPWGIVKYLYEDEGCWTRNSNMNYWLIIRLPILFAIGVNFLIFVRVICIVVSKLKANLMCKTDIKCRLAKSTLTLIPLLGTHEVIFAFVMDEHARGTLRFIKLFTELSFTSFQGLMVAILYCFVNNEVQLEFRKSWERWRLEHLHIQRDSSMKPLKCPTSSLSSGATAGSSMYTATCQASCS
GLP1R inv ag – inverse agonists of human GLP-1 receptor | P43220 | HEK293 GLP-1R CRE-luciferase, luminescence, 24 h; GLP-1R form is constitutively active | Potency, µM (series often up to 38.3 µM), actives largely listed as inhibitors | actives 1.6% (n = 410,000) | AID 624417; note: nearly all actives have a fitted effect of over 55% in size
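Inverse agonism was detected as reduced cAMP-driven luciferase luminescence after 24 h compound treatment. The cells were HEK293 clones expressing constitutively active human GLP-1R with the reporter. Reporter-only and GPR119 cell lines served as counterscreen controls.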
LDHA block – LDHA (human) enzyme inhibition; purified LDHA, NADH/diaphorase-resazurin fluorescence; stronger effect = lower value; activity change, % (values are at about 110 or 230 µM); actives 0.15% (n = 480,000); AID 1347041; in the data active = activity change below about -30%; inconclusive = mostly about -25% to -30%
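Human LDH5 (2 nM) was incubated with 0.06 mM NADH and 0.2 mM pyruvate for 5 min at room temperature in Tris pH 7.4. Remaining NADH was coupled through diaphorase/resazurin, and resorufin fluorescence was read at 0 and 20 min.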
GLP1R cytotox – cytotoxic in the GLP-1 receptor inverse agonist counter-screen | HEK293 cAMP-luciferase reporter cells, luminescence, 24 h | Potency, µM (titrated, usually from 38.3 µM), actives largely listed as inhibitors | actives 0.13% (n = 410,000) | AID 624418;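 note: loss of luciferase light is scored as toxicity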
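Compound-treated cells are incubated 24 hr at 37 deg C under 5% CO2 after a 12 hour attachment period, then luciferase detection reagent is added and luminescence is measured following 12 min at room temperature; lowered signal indicates toxicity.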
p53 reactivation – restores transcriptional activity of mutant p53; H1299 p53-A138V BP100-luciferase reporter, luminescence, 24 h; Potency, µM (series often up to 92.2 µM), usual class: activators; actives 0.063% (n = 320,000); AID 504706; note: nearly all actives have a fitted effect of over 45% in size
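H1299 (p53-null), stable ts p53-A138V + BP100-Luc; 1000 cells/well, Opti-MEM/10% FBS; cpd 4 pt, 1:5; 24 h, 37 deg C, 5% CO2; detection reagent 10 min RT; luminescence.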
Each line names hits and unclear results; the compound was inactive in the other large screens. Unless noted, calls come from the whole dose curve; as a rule, active = well fitted curve in the direction sought with a large enough effect; inconclusive = small, poorly fitted or top-dose-only effect, or another doubt; inactive = no such curve, though single readings can be large; an effect the other way counts as inactive or inconclusive.

CN1CC=C2C(C#N)=C(N)C(C#N)(C#N)C(c3ccsc3)C2C1 (configuration not stated)	ClpP mod inconclusive
CCOP(=O)(OCC)C(NC(=O)Nc1ccc(Cl)cc1)C(N)=O (configuration not stated)	none
CCOc1ccc(CNC(=O)c2cnc3sc(N(CC)CC)nn3c2=O)cc1	none (no result: GLP-1R agonist, p53 reactivation)
Cc1ccc(N2CC(C(=O)NCc3cccs3)CC2=O)cc1C (configuration not stated)	none
Cc1ccc(/C=C/c2ccc(=O)n(Cc3ccc(Cl)cc3Cl)n2)cc1	ClpP mod 3.2µM
COC(=O)c1ccc2c(=O)n(CCCCCC(=O)NCc3ccccn3)c(=O)[nH]c2c1	ClpP mod 32µM
CCCCn1c(SCC(=O)N2c3ccccc3CCc3ccccc32)nc2c1c(=O)n(C)c(=O)n2C	none
Cc1cccc(CNS(=O)(=O)c2ccc3c(c2)OCCO3)c1	none (no result: ClpP mod, GLP-1R agonist, GLP1R inv ag, GLP1R cytotox, p53 reactivation)
N#CC(C#N)=c1ccc2c(c1)NC1(CCCCC1)N=2	GLP1R cytotox 10µM
CCC(=O)c1ccc(OCC(=O)O)c(OC)c1	none
CCN(C(=O)CSc1nc(-c2ccccc2)c(-c2ccccc2)[nH]1)C1CCS(=O)(=O)C1 (configuration not stated)	ClpP mod 25µM
CCCc1ccc(S(=O)(=O)N(C)S(=O)(=O)c2ccc(F)cc2)cc1	none
O=c1cc(CSc2nc3ccccc3[nH]2)c2ccccc2[nH]1	none
COc1ccc(-c2sc(Nc3ccccc3)n[n+]2-c2ccc(F)cc2)cc1Br	none
c1ccc(OCCNc2nc(NCC3CC3)nc3cc(-c4ccccc4)sc23)cc1	ClpP mod 25µM, GLP1R inv ag inconclusive, GLP1R cytotox inconclusive (no result: p53 reactivation)
CC1=CC(C)(C)Nc2ccc(OC(=O)CN3C(=O)c4cccc5cccc(c45)C3=O)cc21	none
O=C(NC1CCCC1)C(c1ccccc1)N(Cc1ccc2c(c1)OCO2)C(=O)Cc1cccs1 (configuration not stated)	GLP1R inv ag 10µM
CCN(CC)c1nn2c(=O)c(C(=O)NCCc3ccccc3C)cnc2s1	ClpP mod 4µM (no result: GLP-1R agonist, p53 reactivation)
CC(C)Cn1c(-c2cccs2)nc2nc3ccccc3nc21	GLP1R inv ag 4µM
C=CCNc1nc(NCCOC)c2sc(-c3ccccc3)cc2n1	GLP1R inv ag inconclusive (no result: p53 reactivation)
COc1ccc(Nc2c3c(nc4ccccc24)CCC3)cc1	GLP1R inv ag 1.78µM, GLP1R cytotox 7.94µM
CN(/N=C/c1cc(Cl)cc(Cl)c1O)c1c(Cl)cccc1[N+](=O)[O-]	GLP1R inv ag 8.9µM (no result: ClpP mod)
Cc1cc(C)n(CC(O)Cn2c3ccc(Br)cc3c3cc(Br)ccc32)c(=O)n1 (configuration not stated)	GLP1R inv ag 11.2µM
CC(NCC(O)COc1ccc(Br)cc1)c1ccccc1 (configuration not stated)	GLP1R inv ag inconclusive
CCOC(=O)/C(=C\c1ccc(N2CCC(c3ccccc3)=N2)cc1)C(C)=O	GLP1R inv ag inconclusive (no result: p53 reactivation)
O=C(O)C(=O)/C(=C\c1ccccc1)c1ccc2ccccc2n1	ClpP mod inconclusive, p53 reactivation inconclusive
Cc1ccccc1C(=O)OCC(=O)N1CC(=O)Nc2ccccc21	none (no result: p53 reactivation)
CCCCN1C(=O)N(CCc2ccc(F)cc2)S(=O)(=O)c2cc(C(F)(F)F)ccc21	GLP1R inv ag 10µM
Cc1ccc(S(=O)(=O)N2CCC[C@H]2C(=O)Nc2ccccc2C)cc1	none (no result: ClpP mod)
CN(C)c1ccc(C(=O)NNC(=O)c2ccc(F)cc2)cc1	none (no result: ClpP mod, GLP-1R agonist, GLP1R inv ag, GLP1R cytotox, p53 reactivation)
COC(=O)C1=C(N)Oc2cc(N(C)C)ccc2C1c1ccccc1OC (configuration not stated)	GLP1R inv ag 6.3µM
CCOC(=O)C1=CCN(S(=O)(=O)c2ccc(F)cc2)C1c1ccc(Br)cc1 (configuration not stated)	GLP1R inv ag inconclusive (no result: p53 reactivation)
CC1CN(c2ccc([N+](=O)[O-])c(NCCOc3ccc(Cl)cc3)c2)CC(C)N1 (configuration not stated)	GLP1R inv ag 10µM
COc1ccc(Cl)cc1C(=O)NCCCSc1ccccc1	GLP1R inv ag inconclusive (no result: ClpP mod)
Cc1noc(C)c1COc1cccc(C(=O)N2CCc3ccccc32)c1	GLP1R inv ag inconclusive (no result: ClpP mod)
NC(=O)c1cccc(-c2ccnc3c2CC(C(=O)NCc2ccc(F)c(F)c2)O3)c1 (configuration not stated)	GLP1R inv ag inconclusive, GLP1R cytotox inconclusive (no result: p53 reactivation)
O=C1c2ccsc2SCCN1Cc1c(F)cccc1Cl	GLP1R inv ag 13µM
CN(C)c1cccc(C(=O)OCC(=O)c2ccc[nH]2)c1	none (no result: ClpP mod)
COc1ccc(OCCC(=O)OCC(=O)NC(=O)NC2CCCCC2)cc1	ClpP mod 20µM
Cc1cc(Nc2ccc(Cl)cc2)n(-c2ccccc2)n1	GLP1R inv ag 2.8µM
O=C(Nc1nc(-c2cccc([N+](=O)[O-])c2)cs1)C(c1ccccc1)c1ccccc1	GLP1R inv ag 1.6µM
Cc1[nH]c(=O)cc2ccccc12	ClpP mod 22.4µM
O=S(=O)(Nc1ccc2oc3c(c2c1)CCCC3)c1cc(Cl)ccc1Cl	GLP1R inv ag 11µM (no result: GLP-1R agonist, p53 reactivation)
O=C(CSc1nc(Nc2ccccc2)nc(N2CCOCC2)n1)N1CCc2ccccc21	none
CC(=O)Nc1cccc(C(=O)N2CCN(S(=O)(=O)c3ccc(C4CCCCC4)cc3)CC2)c1	GLP1R inv ag 5µM (no result: p53 reactivation)
O=[N+]([O-])c1ccc(CN2CCOCCOCCN(Cc3ccc([N+](=O)[O-])cc3)CCOCC2)cc1	GLP1R inv ag 10µM (no result: ClpP mod)
NC(=O)[C@@H]1CC2(CC(c3cccc(NC(=O)CC(c4ccccc4)c4ccccc4)c3)=NO2)CN1C(=O)COc1ccc(Cl)cc1 (some centres not stated)	GLP1R inv ag 11.2µM
CCc1ccc(-c2nn(CC(=O)Nc3ccccc3)c3c2cnc2ccc(F)cc23)cc1	none (no result: GLP-1R agonist, p53 reactivation)
CCOC(=O)NN1C(=O)c2ccccc2NC1c1ccc(N(C)C)cc1 (configuration not stated)	none
COc1ccc(OCc2cccc(C(=O)Nc3ccc(CN4CCCCC4)cc3)c2)cc1	GLP1R inv ag inconclusive, GLP1R cytotox inconclusive, p53 reactivation inconclusive
Cc1cc2cc(C(c3nnnn3C3CCCC3)N(Cc3cccnc3)Cc3ccco3)c(=O)[nH]c2cc1C (configuration not stated)	ClpP mod inconclusive, GLP1R cytotox inconclusive
